Screens: PubChem BioAssay, National Center for Advancing Translational Sciences (NCATS)
The list is not random: actives were taken first. Their share in the collection is about 7.5%.
HCMV inh – qHTS Assay for inhibitors of the human cytomegalovirus (HCMV). activity change, negative = inhibition, % at 57.5 µM. AID 1259415, 2018. HFF cells, HCMV-luciferase reporter, 72 h; hits give low values. 410,000 tested, 4.5% active; in the data active means activity change below about -60%; inconclusive means no clear call, values can overlap the other calls; inactive means above about -39%
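After 16 h attachment at 37C, HFF cells received test compound and HCMV-luciferase (1 PFU/cell); reporter luminescence read 72 h later, data normalized against buffer-only and known inhibitor Salinomycin.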
FMDV antiviral – High Throughput Screening for Foot and Mouth Disease Virus Antivirals. FMDV antiviral cell-based qHTS. Potency, µM (doses to about 57.9 µM), hits mostly inhibitors. 410,000 tested, 1.2% active; calls by dose curve; tested in HEK293T cells; further: read-out not given here; nearly all actives have a fitted effect of over 45% in size
FBPA Giardia inh – qHTS Assay for Inhibitors of Fructose-1,6-bisphosphate Aldolase from Giardia Lamblia; A8B2U2; AID 2451, 2010; 290,000 tested, 0.71% active; purified Giardia FBPA; Potency, µM (titrated, usually from 59.6 µM), usual class: inhibitors; further: nearly all actives have a fitted effect of over 55% in size
Target sequence (A8B2U2 whole entry, looked up): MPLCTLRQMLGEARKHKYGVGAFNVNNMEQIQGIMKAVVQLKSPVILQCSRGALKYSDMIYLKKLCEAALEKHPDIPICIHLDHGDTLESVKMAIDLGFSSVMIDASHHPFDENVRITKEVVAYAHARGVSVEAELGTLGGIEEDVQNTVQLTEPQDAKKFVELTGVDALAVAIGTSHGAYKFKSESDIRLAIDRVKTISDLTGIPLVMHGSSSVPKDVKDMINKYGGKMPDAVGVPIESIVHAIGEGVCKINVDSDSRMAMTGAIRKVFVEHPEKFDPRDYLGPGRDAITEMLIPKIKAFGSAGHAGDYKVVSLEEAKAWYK
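Giardia FBPA (40 nM reagent) was preincubated 10 min at RT with compound (up to 57.5 uM final), then substrate plus GAPDH/TPI/NAD/arsenate coupling system with diaphorase/resazurin was added; resorufin fluorescence (525/598 nm) was read after 20 min.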
Vaccinia Venus – qHTS for Stage-Specific Inhibitors of Vaccinia Orthopoxvirus: Venus Reporter Primary qHTS | Vaccinia virus Venus reporter expression, fluorescence | 330,000 tested, 0.46% active | Potency, µM (titrated, usually from 36.5 µM), most hits filed as inhibitors; calls by dose curve; tested in A549 cells; further: nearly all actives have a fitted effect of over 30% in size
Vaccinia mCherry – qHTS for Stage-Specific Inhibitors of Vaccinia Orthopoxvirus: mCherry Reporter Primary qHTS; 310,000 tested, 0.63% active; Potency, µM (highest dose often 36.5 µM), usual class: inhibitors; Vaccinia virus mCherry reporter infection, fluorescence; calls by dose curve; tested in A549 cells; further: nearly all actives have a fitted effect of over 35% in size
HCV inhibitor – qHTS Assay for Inhibitors of Hepatitis C Virus (HCV); Huh7.5.1 HCVcc-Cre infection, luciferase reporter, 44 h; Potency, µM (titrated, usually from 41.8 µM), hits mostly inhibitors; 340,000 tested, 3.4% active; AID 651820, 2012
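Antiviral activity was scored by luciferase reporter output from cells infected with HCVcc-Cre (~0.5 moi) in presence of compound, 44 h infection period, cells seeded 1,000/well 4 h prior.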
Hits are given with their value; . = inactive; ? = inconclusive; / = not tested or not shown; [ ] = dose if it differs, or a comment. Unless noted, the call rests on the fitted dose curve; in most records, active means well fitted curve in the direction sought with a large enough effect; inconclusive means small, poorly fitted or top-dose-only effect, or another doubt; inactive means no such curve, though single readings can be large; an effect the other way counts as inactive or inconclusive.

SMILES	HCMV inh	FMDV antiviral	FBPA Giardia inh	Vaccinia Venus	Vaccinia mCherry	HCV inhibitor
CCOC(=O)c1sc(-c2ccccc2)cc1NC(=O)Nc1ccccc1	.	.	.	?	?	10µM
COc1cccc(NC(=O)CSc2nc3c([nH]c4ccccc43)c(=O)n2-c2cc(C)cc(C)c2)c1	.	.	/	.	.	/
COc1ccc(CN(C)CCCn2cnc3c(SC)ncnc32)cc1OC	.	.	/	.	.	/
CC(=O)Nc1ccc(-c2ccnc3c2CC(C)(C(=O)NCc2ccc(N4CCN(C)CC4)cc2)O3)cc1 (centres undefined)	.	.	/	.	.	/
CCN(CC)CCCNC(=O)c1nn2c(C(F)(F)F)cc(-c3ccccc3)nc2c1Cl	.	.	.	/	/	4µM
Cc1nc2nc(SCC(=O)NCCCN3CCCC(C)C3)nn2c(C)c1Cc1ccccc1Cl (centres undefined)	.	.	.	/	/	11µM
CC(=O)[C@H]1[C@H](C#N)CC2C3CC=C4C[C@@H](O)CCC4(C)C3CCC21C (some centres undefined)	/	/	.	/	/	/
COc1ccc(/C=C/c2cc[n+](C(=O)Cc3ccccc3)cc2)cc1	-108	?	.	.	.	.
O=C(COc1ncnc2ccc(Br)cc12)NCc1ccco1	.	.	.	.	.	.
CCC(=O)c1cn(CC(=O)Nc2ccc(C)cc2C)c2ccccc12	.	.	.	.	.	.
Cc1ccc(C2CC(C(F)(F)F)n3nc(C(=O)NCc4c(C)nn(C)c4C)c(Cl)c3N2)cc1 (centres undefined)	?	25µM	.	?	?	8.9µM
CCCCNC(=O)c1onc(CSc2ccc(F)c(F)c2)c1C(=O)O	.	.	.	.	.	.
COc1cc(CNC(C)(C)CO)cc(Br)c1OCc1ccc(Cl)cc1Cl	-99.1	?	.	?	?	10µM
O=C(Nc1ccc(NC(=O)c2ccco2)cc1)c1ccc2c(c1)OCCO2	-72.5	.	.	.	.	?
CC(CCc1ccc(O)cc1)N1CCC(Oc2ccc(C(=O)N3CCCC3)cc2)CC1 (centres undefined)	-60	.	/	.	.	.
O=C(CC(=O)Nc1ccc(Cl)cc1Cl)Nc1ccc(Cl)cc1Cl	.	.	.	.	.	.
Cc1[nH]n(-c2ncc(-c3ccccc3)s2)c(=O)c1C(c1ccc(Br)cc1)C(C#N)C#N (centres undefined)	.	28.2µM	?	.	.	.
Cc1ccc(NC(=O)CCN2CCOCC2)cc1C	.	.	.	/	/	.
Cc1ccc2nc(C(F)(F)F)c(C#N)c(N)c2c1	-107	.	.	/	/	25µM
Cc1ccc(C(=O)NNC(=O)CCC(=O)Nc2cc(C)on2)cc1	.	.	.	.	.	.
COC(=O)c1ccccc1CON1C(=O)C(C)(C)N(OCc2ccccc2C(=O)OC)C(=O)C1(C)C	.	.	.	/	/	14.1µM
O=C(Nc1cccc(Cl)c1)C1CCCN1S(=O)(=O)c1cccc2cccnc12 (centres undefined)	.	.	/	.	.	/
CCC(C(=O)O)N1C(=O)C2CCCCC2C1=O (centres undefined)	.	.	.	.	.	.
CCC(=O)NC(=S)Nc1ccc(NC(=O)c2cccnc2)cc1	.	.	.	.	.	.
OC1(c2cccc(C(F)(F)F)c2)CCN(c2ncnc3c2[nH]c2ccc(F)cc23)CC1	-87	?	.	11µM	/	0.71µM
SMILES	HCMV inh	FMDV antiviral	FBPA Giardia inh	Vaccinia Venus	Vaccinia mCherry	HCV inhibitor
CC1(C)N=C(N)N=C(N)N1c1ccc(Oc2ccc(Cl)cc2)c(Cl)c1	-99.5	.	.	?	?	?
O=C(c1cc([N+](=O)[O-])ccc1N1CCOCC1)N1CCN(c2ccccc2)CC1	-87	/	/	/	/	/
CCCn1c(Oc2ccccc2)nc2c1c(=O)n(C)c(=O)n2C	.	.	.	/	/	.
Cc1ccc(NC(=O)c2ccc3oc(=O)c(S(=O)(=O)c4ccccc4)cc3c2)cc1C	.	28µM	/	.	.	/
Fc1ccc(Nc2ccnc(Nc3ccc(F)cc3)n2)cc1	.	.	.	11.2µM	10µM	?
Cc1cc(C)n(CCC(=O)N/N=C/c2ccccc2O)n1	.	.	?	?	?	?
COc1cc2ccccc2cc1C(=O)N1CCc2ccccc21	.	.	/	.	.	8.9µM
Cc1cc2c(C)nc(-c3ccccc3)nc2o1	.	.	.	.	.	3.5µM
Cc1ccc(-n2c(SCC(=O)Nc3cc(C)on3)nc3c([nH]c4ccccc43)c2=O)cc1	-70	.	.	.	.	?
CN(C)c1ccc(/C=C/c2ncnc3ccccc23)cc1	/	/	/	.	.	/
COc1ccccc1CNC(=O)c1ccc2nc3[nH]c4ccccc4c3nc2c1	-86.4	.	.	10µM	8.91µM	?
CCOc1cnc(-c2c(-c3c(Cl)cccc3Cl)noc2C)o1	-61	.	.	.	.	.
CNC(CC(=O)c1ccc([N+](=O)[O-])cc1)C(Cl)(Cl)Cl (centres undefined)	/	31.6µM	.	.	.	.
O=C(Nc1ccc(F)cc1F)N1CCCN(c2ccc([N+](=O)[O-])cn2)CC1	?	?	.	.	.	?
Cc1ccc(-c2cc(C(=O)Nc3c(C)n(C)n(-c4ccccc4)c3=O)c3ccccc3n2)cc1	-63	?	/	.	.	.
O=c1oc2ccc(Br)cc2cc1S(=O)(=O)c1ccc(F)cc1	/	28µM	.	.	.	?
O=C(N/N=C/c1ccc(O)cc1O)C(=O)N/N=C/c1ccc(O)cc1O	.	.	.	.	.	.
CCOC(=O)c1ccc2nc(Nc3nc4ccc(F)cc4s3)sc2c1	-91	?	.	.	.	.
COc1cc(CN(C)Cc2cc(=O)oc3cc(C)c(Cl)cc23)ccc1OC(F)F	.	?	.	.	.	10µM
O=C1Nc2cc(C(=O)NCCCN3CCCC3)ccc2S/C1=C\c1ccccc1	?	.	.	/	/	11µM
CCOC(=O)c1c(N)sc2c(NC(C)=O)cccc12	.	.	.	.	.	17.8µM
CCOC(=O)c1cnc2c(OC)cccc2c1Nc1cccc(O)c1	?	25µM	/	.	.	/
O=C1CCCS(=O)(=O)c2ccccc21	.	.	.	.	.	.
COc1ccccc1CN(Cc1nc2ccccc2c(=O)[nH]1)S(=O)(=O)c1ccc2ccccc2c1	.	/	.	?	?	35µM
Cc1ccc(C(=O)CSc2cnc3ccccc3n2)cc1C	-61	?	.	.	.	.
COc1ccc(N(Cc2ccccc2)S(=O)(=O)c2cccc(C(=O)NCC3CCCO3)c2)cc1 (centres undefined)	.	.	/	.	.	?
